Data from PubChem BioAssay.
Activity calls are given as the source filed them. Unless noted, the rule behind the calls is not given here.

Experiments:
[1] = compounds binding Alexa647 anti-His antibody – biochemical, small-molecule microarray, 635 nm fluorescence, artefact control for SMM control protein annotation, primary screen (AID 1128); settings: higher = more signal;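 note: score merges feature fluorescence with signal-to-noise for each printed compound spot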
[2] = system: Human papillomavirus type 1a E7 protein (residues 1-88); assay: HPV1a E7 small-molecule binders, primary screen, biochemical, small-molecule microarray, residues 1-88, 635 nm (AID 1129); settings: small-molecule microarray binding, fluorescence 635 nm; higher = more signal
[3] = target: Focal adhesion kinase 1 (Homo sapiens) (UniProt Q05397); assay: PTK2 protein binding on printed compound slides – biochemical, small-molecule microarray, 635/667 nm fluorescence, BSA, DTT, primary screen (AID 1130); settings: 635 nm fluorescence, higher = more signal;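 note: composite of spot emission at 667 nm and signal to noise over triplicate slides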
Chain of Focal adhesion kinase 1 (Homo sapiens) (Q05397 whole entry, looked up): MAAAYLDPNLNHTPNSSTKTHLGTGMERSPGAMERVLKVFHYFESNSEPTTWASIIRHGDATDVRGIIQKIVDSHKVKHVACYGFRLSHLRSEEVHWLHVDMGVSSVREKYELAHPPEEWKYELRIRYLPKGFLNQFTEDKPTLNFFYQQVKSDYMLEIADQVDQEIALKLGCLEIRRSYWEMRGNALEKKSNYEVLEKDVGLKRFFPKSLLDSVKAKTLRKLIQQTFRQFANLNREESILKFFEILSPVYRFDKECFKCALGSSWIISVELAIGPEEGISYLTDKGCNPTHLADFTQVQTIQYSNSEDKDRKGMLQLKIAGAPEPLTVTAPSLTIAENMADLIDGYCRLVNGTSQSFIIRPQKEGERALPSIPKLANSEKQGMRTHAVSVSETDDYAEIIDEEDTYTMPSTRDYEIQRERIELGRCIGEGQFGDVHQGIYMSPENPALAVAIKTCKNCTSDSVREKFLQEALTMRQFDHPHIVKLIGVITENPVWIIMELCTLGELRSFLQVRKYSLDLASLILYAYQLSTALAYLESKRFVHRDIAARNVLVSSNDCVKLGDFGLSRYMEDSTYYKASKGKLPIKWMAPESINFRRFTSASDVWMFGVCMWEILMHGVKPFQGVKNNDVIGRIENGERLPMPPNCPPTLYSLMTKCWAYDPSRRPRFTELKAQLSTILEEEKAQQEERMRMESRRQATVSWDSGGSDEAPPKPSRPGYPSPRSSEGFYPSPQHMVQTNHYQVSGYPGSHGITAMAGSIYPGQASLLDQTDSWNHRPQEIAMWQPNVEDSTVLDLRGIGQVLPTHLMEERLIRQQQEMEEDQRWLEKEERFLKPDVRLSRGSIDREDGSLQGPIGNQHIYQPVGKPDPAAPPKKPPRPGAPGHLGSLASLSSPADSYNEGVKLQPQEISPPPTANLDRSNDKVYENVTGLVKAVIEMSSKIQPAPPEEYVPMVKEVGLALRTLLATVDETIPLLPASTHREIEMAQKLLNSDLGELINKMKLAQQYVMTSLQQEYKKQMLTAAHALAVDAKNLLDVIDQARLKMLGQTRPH

[4] = system: Fibrinogen (Alexa647-labelled); assay: Alexa647-fibrinogen binding to printed small molecules – biochemical, small-molecule microarray, 635/667 nm fluorescence, artefact control for SMM control-protein annotation, profiling panel (AID 1131); settings: fibrinogen-A647 binding fluorescence, higher = more signal;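 note: z-score merges 667 nm fluorescence with per-spot signal-to-noise over triplicate slides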
[5] = target: Follistatin (Homo sapiens) (UniProt P19883); assay: FST protein binding to printed compounds – biochemical, small-molecule microarray, 635/667 nm fluorescence, primary screen (AID 1132); settings: 635 nm fluorescence, higher = more signal
Chain of Follistatin (Homo sapiens) (P19883 whole entry, looked up): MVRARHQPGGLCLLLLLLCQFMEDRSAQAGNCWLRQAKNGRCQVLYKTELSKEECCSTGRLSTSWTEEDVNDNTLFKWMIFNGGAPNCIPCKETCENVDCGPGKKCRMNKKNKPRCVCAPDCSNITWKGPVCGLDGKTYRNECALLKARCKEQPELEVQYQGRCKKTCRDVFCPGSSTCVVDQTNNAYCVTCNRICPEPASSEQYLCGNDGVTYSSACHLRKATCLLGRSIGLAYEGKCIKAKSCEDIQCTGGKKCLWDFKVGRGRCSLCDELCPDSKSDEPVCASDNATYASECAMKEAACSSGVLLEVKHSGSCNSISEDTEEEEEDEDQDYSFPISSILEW

[6] = target: Fibroblast growth factor 2 (Homo sapiens) (UniProt P09038); assay: basic fibroblast growth factor binding to printed compounds – biochemical, small-molecule microarray, 635/667 nm fluorescence, primary screen (AID 1133); settings: FGF2, fluorescence 635/667, higher = more signal
Chain of Fibroblast growth factor 2 (Homo sapiens) (P09038 whole entry, looked up): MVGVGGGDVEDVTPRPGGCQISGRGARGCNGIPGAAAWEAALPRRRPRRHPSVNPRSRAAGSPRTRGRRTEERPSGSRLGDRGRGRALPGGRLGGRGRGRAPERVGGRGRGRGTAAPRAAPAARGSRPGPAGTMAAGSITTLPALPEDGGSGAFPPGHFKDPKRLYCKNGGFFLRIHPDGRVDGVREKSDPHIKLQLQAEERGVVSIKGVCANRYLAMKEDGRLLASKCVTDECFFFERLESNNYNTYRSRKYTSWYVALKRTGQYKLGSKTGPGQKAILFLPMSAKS

[7] = JC-1 mitochondrial potential readout, lung cancer cells – cell-based, A549, JC-1 fluorescence, basal, 24 h, 100 nL, profiling panel (AID 1138); settings: higher = more signal;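 note: A549 lung adenocarcinoma cells under basal conditions with no added stimulus; test concentration not given here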
Lefty1 = Lefty1 protein binding to printed compounds – biochemical, small-molecule microarray, 635/667 nm fluorescence, primary screen (AID 1139); settings: fluorescence 635/667, higher = more signal
[8] = system: wheat germ agglutinin (Triticum aestivum), Alexa647-labelled; assay: Alexa647-WGA lectin binding to printed small molecules – biochemical, small-molecule microarray, 635/667 nm fluorescence, artefact control for SMM control-protein annotation, profiling panel (AID 1140); settings: WGA-A647 binding, 635 nm fluorescence, higher = more signal;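 note: score merges 667 nm feature emission with signal to noise over triplicate slides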
[9] = target: Luciferin 4-monooxygenase (Photinus pyralis) (UniProt P08659); assay: inhibition of purified Photinus pyralis luciferase – biochemical, luminescence, purified enzyme, 2006 set, primary screen (AID 1141); settings: purified firefly luciferase, SteadyGlo luminescence, 30 min; higher = more signal, called active from +8 up or from −8 down;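 note: cell-free assay with purified firefly luciferase at 100 ng per well in PBS; test concentration not given here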
Chain of Luciferin 4-monooxygenase (Photinus pyralis) (P08659 whole entry, looked up): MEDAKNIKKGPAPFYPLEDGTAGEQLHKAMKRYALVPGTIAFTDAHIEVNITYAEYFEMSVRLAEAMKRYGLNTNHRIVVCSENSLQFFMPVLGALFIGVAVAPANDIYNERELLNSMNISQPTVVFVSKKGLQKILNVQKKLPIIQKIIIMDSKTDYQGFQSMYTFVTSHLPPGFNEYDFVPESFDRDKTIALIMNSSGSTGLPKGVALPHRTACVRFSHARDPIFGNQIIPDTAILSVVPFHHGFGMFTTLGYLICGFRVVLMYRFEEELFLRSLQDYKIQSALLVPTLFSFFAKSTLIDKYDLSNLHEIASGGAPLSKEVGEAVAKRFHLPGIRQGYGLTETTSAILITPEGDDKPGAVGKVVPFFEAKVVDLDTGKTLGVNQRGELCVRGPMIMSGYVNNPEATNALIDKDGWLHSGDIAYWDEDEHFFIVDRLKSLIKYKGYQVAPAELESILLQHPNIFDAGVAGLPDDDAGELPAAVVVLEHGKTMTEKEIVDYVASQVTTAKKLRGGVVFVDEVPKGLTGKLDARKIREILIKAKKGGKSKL

[10] = system: Wnt5a (protein binding on small-molecule microarray); assay: small molecules binding Wnt5a protein – biophysical, small-molecule microarray, 635/667 nm fluorescence, primary screen (AID 1142); settings: 635 nm fluorescence, higher = more signal;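 note: fluorescence read at 667 nm with signal to noise per printed feature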
[11] = ATP-based viability of Huh7 replicon cells – cell-based, CellTiter-Glo luminescence, basal, 48 h, cytotoxicity control for HCV replication inhibitor project, primary screen (AID 1143); settings: higher = more signal, called active from +8 up or from −8 down;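 note: Huh7 hepatoma cells carrying a hepatitis C replication reporter with no stimulus; test concentration not given here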
[12] = Pseudomonas biofilm growth suppression – PAO1 strain, BacTiter-Glo luminescence, LB-PBS, primary screen (AID 1144); settings: P. aeruginosa PAO1 biofilm, 12 h, higher = more signal
[13] = basal CRE-LacZ reporter activity in PC12 – cell-based, unstimulated, primary screen (AID 1145); settings: no forskolin, luminescence, 4.5 h, higher = more signal, called active from +8 up or from −8 down
[14] = forskolin-driven CRE-LacZ activity in PC12 – cell-based, CRE-LacZ reporter, forskolin-stimulated, primary screen (AID 1146); settings: luminescence, 4.5 h, higher = more signal, called active from +8 up or from −8 down;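 note: PC12 cells with 6xCRE LacZ reporter stimulated by forskolin 10 µM; beta-galactosidase reporter signal reflecting CREB driven transcription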
[15] = target: Streptavidin (Streptomyces avidinii) (UniProt P22629); assay: compounds binding control protein streptavidin – biophysical, small-molecule microarray, 635/667 nm fluorescence, artefact control for SMM compound annotation, primary screen (AID 1147); settings: higher = more signal;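 note: signal reflects streptavidin binding to arrayed compounds as a control protein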
Chain of Streptavidin (Streptomyces avidinii) (P22629 whole entry, looked up): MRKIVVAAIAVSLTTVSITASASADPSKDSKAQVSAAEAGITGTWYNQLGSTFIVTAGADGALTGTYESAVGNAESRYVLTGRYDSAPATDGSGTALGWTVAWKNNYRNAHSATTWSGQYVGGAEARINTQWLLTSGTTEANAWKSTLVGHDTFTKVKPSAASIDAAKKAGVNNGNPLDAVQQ

[16] = probe aInhba binding on compound microarray – biochemical, small-molecule microarray, 635/667 nm fluorescence, primary screen (AID 1148); settings: higher = more signal;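 note: score merges 667nm spot fluorescence with signal-to-noise for antibody binding to printed compounds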
Torsin-1A (Homo sapiens) [17] = target: Torsin-1A (Homo sapiens) (UniProt O14656); assay: TOR1A wild-type binding on microarray – cell lysate, small-molecule microarray, lysate, 635/667 nm, primary screen (AID 1149); settings: COS7 hTOR1A-WT lysate, 635 nm fluorescence, higher = more signal
Chain of Torsin-1A (Homo sapiens) (O14656 whole entry, looked up): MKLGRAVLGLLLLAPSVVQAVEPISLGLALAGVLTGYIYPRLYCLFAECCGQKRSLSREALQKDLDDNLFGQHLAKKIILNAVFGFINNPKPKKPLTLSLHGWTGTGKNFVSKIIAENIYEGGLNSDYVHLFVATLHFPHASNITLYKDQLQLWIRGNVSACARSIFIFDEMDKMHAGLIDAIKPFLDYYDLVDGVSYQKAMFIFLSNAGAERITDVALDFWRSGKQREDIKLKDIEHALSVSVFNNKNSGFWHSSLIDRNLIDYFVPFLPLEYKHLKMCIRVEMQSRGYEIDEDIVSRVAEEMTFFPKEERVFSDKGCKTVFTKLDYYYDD

Torsin-1A (Homo sapiens) [18] = target: Torsin-1A (Homo sapiens) (UniProt O14656); assay: torsin A mutant lysate binding on microarrays – cell lysate, small-molecule microarray, COS7 lysate, 635/667 nm fluorescence, primary screen (AID 1150); settings: COS7 hTOR1A mutant lysate, 635 nm fluorescence, higher = more signal;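 note: score pools 667 nm emission and signal to noise measuring lysate protein binding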
[19] = system: Sonic hedgehog protein (Shh); assay: Sonic hedgehog microarray binding compounds – biochemical, small-molecule microarray, 635/667 nm fluorescence, primary screen (AID 1151); settings: 635 nm fluorescence, higher = more signal;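 note: Shh protein binding to compounds spotted on small-molecule microarray slides; score combines spot fluorescence intensity with signal-to-noise across triplicate slides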

SMILES: COCCOC(=O)N1C(=O)[C@@]2(c3cc(C#Cc4ccc(OC)cc4)ccc31)[C@H](C(N)=O)[C@H]1C(=O)O[C@H](c3ccccc3)[C@H](c3ccccc3)N1[C@@H]2c1ccc(OCCO)cc1
- composite z-score [1]: 1.71
- composite z-score [2]: 1.21
- composite z-score [3]: 0.398
- composite z-score [4]: 0.898
- composite z-score [5]: 1.28
- composite z-score [6]: 1.55
- z-score [7]: -1.96
- composite z-score (Lefty1): 0.997
- composite z-score [8]: 0.695
- z-score [9]: -0.297 (inactive)
- composite z-score [10]: 0.608
- z-score [11]: -4.52 (inactive)
- z-score [12]: -0.637 (inactive)
- z-score [13]: -0.598 (inactive)
- z-score [14]: -0.164 (inactive)
- composite z-score [15]: 0.741
- composite z-score [16]: 0.267
- composite z-score (Torsin-1A (Homo sapiens) [17]): 0.534
- composite z-score (Torsin-1A (Homo sapiens) [18]): 0.424
- composite z-score [19]: 1.66

SMILES: C#CCOC(=O)N[C@H](C=CCCCC)c1ccccc1
- composite z-score [1]: 1.33
- composite z-score [2]: 0.95
- composite z-score [3]: 0.4
- composite z-score [4]: 0.762
- composite z-score [5]: -0.101
- composite z-score [6]: -0.204
- z-score [7]: 0.59
- composite z-score (Lefty1): -1.09
- composite z-score [8]: 0.817
- z-score [9]: 0.597 (inactive)
- composite z-score [10]: -0.0582
- z-score [11]: -0.342 (inactive)
- z-score [12]: -0.604 (inactive)
- z-score [13]: 0.197 (inactive)
- z-score [14]: 0.488 (inactive)
- composite z-score [15]: 0.335
- composite z-score [16]: 0.0714
- composite z-score (Torsin-1A (Homo sapiens) [17]): 0.28
- composite z-score (Torsin-1A (Homo sapiens) [18]): 0.0584
- composite z-score [19]: -0.13

SMILES: C=C(CCCC)/C(=C/C[C@@H](OC(=O)c1ccncc1)c1ccccc1OCCO)c1cc(C(=O)OC)ccc1OC
- composite z-score [1]: 2.82
- composite z-score [2]: 1.22
- composite z-score [3]: 1.38
- composite z-score [4]: 0.979
- composite z-score [5]: 0.549
- composite z-score [6]: 0.213
- z-score [7]: 3.24
- composite z-score (Lefty1): 0.444
- composite z-score [8]: 1
- z-score [9]: -1.76 (inactive)
- composite z-score [10]: 0.106
- z-score [11]: -2.02 (inactive)
- z-score [12]: 0.0648 (inactive)
- z-score [13]: 15.6 (active)
- z-score [14]: 0.383 (inactive)
- composite z-score [15]: -0.36
- composite z-score [16]: -0.0047
- composite z-score (Torsin-1A (Homo sapiens) [17]): 0.622
- composite z-score (Torsin-1A (Homo sapiens) [18]): 1.1
- composite z-score [19]: 1.4

SMILES: COCCCNC(=O)[C@@]1(Cc2ccccc2N=[N+]=[N-])N=C(c2ccc(OCCCO)cc2)O[C@H]1c1ccccc1CN=[N+]=[N-]
- composite z-score [1]: 2.71
- composite z-score [2]: 1.23
- composite z-score [3]: 1.06
- composite z-score [4]: 0.998
- composite z-score [5]: 1.04
- composite z-score [6]: 0.969
- z-score [7]: 1.64
- composite z-score (Lefty1): -0.113
- composite z-score [8]: 1.05
- z-score [9]: -3.93 (inactive)
- composite z-score [10]: 0.972
- z-score [11]: -5.06 (inactive)
- z-score [12]: -0.389 (inactive)
- z-score [13]: 1.84 (inactive)
- z-score [14]: -1.75 (inactive)
- composite z-score [15]: 1.08
- composite z-score [16]: 0.246
- composite z-score (Torsin-1A (Homo sapiens) [17]): 0.554
- composite z-score (Torsin-1A (Homo sapiens) [18]): 0.752
- composite z-score [19]: -0.265

SMILES: COCCOC(=O)N1C(=O)[C@@]2(c3cc(C#CCCO)ccc31)[C@H](C(=O)N1CCc3cc(OC)c(OC)cc3C1)[C@H]1C(=O)O[C@H](c3ccccc3)[C@H](c3ccccc3)N1[C@@H]2c1ccc(OCCO)cc1
- composite z-score [1]: 0.768
- composite z-score [2]: 1.08
- composite z-score [3]: 0.148
- composite z-score [4]: 0.786
- composite z-score [5]: 1.27
- composite z-score [6]: 1.29
- z-score [7]: -0.236
- composite z-score (Lefty1): 1.11
- composite z-score [8]: 0.774
- z-score [9]: -2.83 (inactive)
- composite z-score [10]: 0.667
- z-score [11]: -2.99 (inactive)
- z-score [12]: -1.11 (inactive)
- z-score [13]: 0.362 (inactive)
- z-score [14]: -1.27 (inactive)
- composite z-score [15]: 0.675
- composite z-score [16]: 0.077
- composite z-score (Torsin-1A (Homo sapiens) [17]): 0.284
- composite z-score (Torsin-1A (Homo sapiens) [18]): 0.89
- composite z-score [19]: 2.13
